Screening data deposited in PubChem by National Center for Advancing Translational Sciences (NCATS).
B2AR arrestin = recruits beta-arrestin to the human beta2-adrenergic receptor; beta-arrestin recruitment to beta2AR, cell-based reporter; Potency, µM (highest dose often 46.1 µM), for the others: at the top dose activation, actives largely listed as activators; actives 0.02% (n = 330,000);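 note: potency is the fitted concentration of half-maximal effect; 0% = DMSO controls and full agonism = EC100 isoproterenol or metaproterenol; nearly all actives have a fitted effect of over 65% in size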
Target sequence (P07550 whole entry, looked up): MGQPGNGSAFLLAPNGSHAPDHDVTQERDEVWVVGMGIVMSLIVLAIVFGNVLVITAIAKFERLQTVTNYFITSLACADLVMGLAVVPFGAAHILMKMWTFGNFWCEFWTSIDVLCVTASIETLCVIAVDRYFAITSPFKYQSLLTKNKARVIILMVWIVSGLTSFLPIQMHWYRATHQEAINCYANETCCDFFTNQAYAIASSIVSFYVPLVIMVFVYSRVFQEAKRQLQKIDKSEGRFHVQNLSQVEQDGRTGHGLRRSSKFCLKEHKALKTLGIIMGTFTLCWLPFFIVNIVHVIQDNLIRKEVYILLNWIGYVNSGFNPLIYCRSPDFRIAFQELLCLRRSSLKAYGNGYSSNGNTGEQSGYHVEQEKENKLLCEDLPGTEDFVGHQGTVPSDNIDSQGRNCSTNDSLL
Gal4-VP16 FLuc = inhibits Gal4-VP16 luciferase reporter, ROR gamma counter-screen; actives 3.5% (n = 310,000); Drosophila S2 Gal4-VP16 UAS-luciferase, luminescence, 20 h; Potency, µM (highest dose often 53.6 µM), for inactives: at the highest dose activity, negative = inhibition, most hits filed as inhibitors;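 note: Gal4-VP16 expression switched on by copper sulfate through the metallothionein promoter; potency is the fitted concentration of half-maximal effect; nearly all actives have a fitted effect of over 50% in size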
RORg inh = ROR gamma (mouse) transcription inhibition | Drosophila S2 Gal4-RORgamma UAS-luciferase reporter, 20 h | Potency, µM (highest dose often 53.6 µM), without a hit: at the top dose activity change, negative = inhibition, hits mostly inhibitors | actives 5.4% (n = 310,000); note: potency is the fitted concentration of half-maximal effect; nearly all actives have a fitted effect of over 60% in size
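Drosophila Schneider cells stably carrying a metallothionein-driven Gal4 DBD–ROR gamma fusion and a UAS-Photinus luciferase reporter were exposed to compound for 1 hr, then induced with copper sulfate (700 uM final) for 20 hr at ambient temperature before luminescence reading.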
TSHR antagonist = blocks TSH signaling through the human TSH receptor; P16473; TSHR-expressing cells, TSH-stimulated cAMP HTRF, 2 h; hits give low values; activity change, negative = inhibition, % at 11.5 µM; actives 0.2% (n = 330,000); AID 504810;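 active = activity change below a set negative limit, meaning inhibition stronger than a set level, cut at about -70% in these data; inconclusive = activity change between two set negative limits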
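Read-out is FRET at 665 nm (cryptate excitation 337 nm) from a cryptate-tagged anti-cAMP antibody, competed by cell cAMP against cAMP-d2. Compounds are tested on freshly harvested TSHR cells challenged with 4nM TSH (EC80) for 2 hours at 37 deg C.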
ELG1 DNA repair = inhibitors of ELG1-dependent DNA repair in HEK293T cells; HEK293T ELG1-luciferase reporter, luminescence, 16 h; DNA damage induced by 5-fluorouridine; Potency, µM (top dose mostly 46.1 µM), for the others: at the highest dose activity change, negative = inhibition, usual class: inhibitors; actives 2.3% (n = 330,000); note: potency is the fitted concentration of half-maximal effect; nearly all actives have a fitted effect of over 55% in size
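HEK293T cells expressing luciferase-tagged ELG1 (2,000/well) received 5-Fluorouridine plus compound or DMSO for 16 hr at 37 °C. Luciferase was read by ONE-Glo luminescence after 30 min at room temperature.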
* = called active by the depositor; ? = inconclusive; nt = no result given; [ ] = dose if it differs, or a comment. An excerpt weighted towards active compounds, which were near 7.5% of everything screened. Unless noted, calls come from the whole dose curve; as a rule, active = well fitted curve in the direction sought with a large enough effect; inconclusive = small, poorly fitted or top-dose-only effect, or another doubt; inactive = no such curve, though single readings can be large; an effect the other way counts as inactive or inconclusive. Unless noted, % is set by controls: 0 for no effect and ±100 for the full control effect.

SMILES	B2AR arrestin	Gal4-VP16 FLuc	RORg inh	TSHR antagonist	ELG1 DNA repair
O=C(Nc1nc2ccccc2s1)c1cc(-c2ccccc2)nn1-c1ccccc1	0%	?	10µM*	-25	?
CCNc1ccc(C(=O)N/N=C/c2c(C)nn(-c3ccccc3)c2N2CCCC2)cc1[N+](=O)[O-]	0%	?	-6%	-5	21µM*
Oc1c(C=C2N=c3ccccc3=N2)sc(=S)n1-c1ccc(F)cc1	0%	13µM*	?	-8	0%
CCCC(=O)NC(c1ccc(OC)c(OC)c1)c1cc(Cl)c2cccnc2c1O (centres undefined)	0%	5µM*	2.8µM*	-10	?
O=C(CCC(=O)N1CCCC(Nc2ccccc2)C1)c1ccc(F)cc1 (centres undefined)	-1%	0%	40%	-14	13%
COCc1cc(CN(C)C(=O)c2oc3c(F)cccc3c2C)[nH]n1	0%	-18%	-7%	5	15%
O=C1N(Cc2ccccc2)c2ccc(Cl)cc2C12OCCO2	0%	-6%	-12%	-6	-12%
O=C(O)c1ccc(Sc2nnnn2-c2ccccc2)c([N+](=O)[O-])c1	0%	2%	-12%	-8	9%
COc1ccc(/C=N/NC(=S)Nc2ccccc2)cc1	?	?	7%	12	?
Cc1ccc(C(=O)/C=C2\NCC(C)NC2=O)cc1 (centres undefined)	0%	10µM*	8.9µM*	1	?
Brc1ccc(C2=N[C@@H](Cc3ccccc3)CO2)cc1	nt	-10%	?	nt	nt
Cc1cc(C)n(-c2nc(NCCCN(C)C)c3c4c(sc3n2)CCCC4)n1	5%	7.1µM*	4µM*	1	0%
c1ccc(-c2cc(-c3ccncc3)nc3ccc4ccccc4c23)cc1	0%	?	8.9µM*	1	1%
C/C(CCN1CCCCc2nc(C)c(C)cc21)=N\O[C@@H](C)CN1CCCc2nc(C)c(C)cc21	nt	3%[10 µM]	16%[10 µM]	nt	nt
CCOc1ccc(-c2nnc3ccc(SCc4ccc(C(=O)OC)o4)nn23)cc1	0%	?	-5%	7	21µM*
CCCCNC(=S)NNC(=O)c1csc(C(C)C)c1	0%	?	7.9µM*	7	30%
CC(=O)SC1CC(=O)N(c2c(C)cccc2C)C1=O (centres undefined)	0%	?	10µM*	4	-22%
O=C(O)CNC(=S)N(Cc1cccs1)C1CCCCC1	0%	-9%	-1%	-3	16%
CCCCN1CNC(=S)N(CCc2ccccc2)C1	0%	4.5µM*	2.8µM*	-1	-4%
Cc1cc(C)c(NC(=O)NC2CCCCC2)c(C)c1	0%	2%	-8%	-6	10%
N#Cc1c(-c2ccco2)cc(C2CC2)nc1SCC(=O)c1ccccc1	0%	13%	19%	15	4%
Cc1cc(N/N=C/c2ccc(N(C)C)cc2)c2ccccc2n1	1%	?	16µM*	5	1%
COc1ccc(NC(=O)N2CC[C@@]3(CCCNC3)C2)cc1	nt	-13%	24%	nt	nt
S=C1NC[C@H](Cc2cccc3ccccc23)N1CC1CCCCC1	-1%	5µM*	0.71µM*	-13	-18%
C/C(=N\NC(=O)c1ccc(O)cc1)c1ccc(N2CCOCC2)cc1	0%	?	1.8µM*	11	21%
SMILES	B2AR arrestin	Gal4-VP16 FLuc	RORg inh	TSHR antagonist	ELG1 DNA repair
CCCCN(CC)CCNC(=O)c1cc2c(C)nc3ccccc3c2o1	-1%	-13%	16%	11	-10%
CCc1ccccc1N(CC(=O)NC(C)C)C(=O)CCC(=O)Nc1nccs1	1%	-11%	?	-9	6%
CCC(=O)NC(=S)Nc1cccc(Cl)c1N1CCCCC1	13%	5µM*	4.5µM*	2	9%
CC(OC(=O)CCN1C(=O)C2CC=CCC2C1=O)C(=O)Nc1cccc(C#N)c1 (centres undefined)	-1%	nt	nt	1	11%
COc1ccc(N2CC(C(=O)N[C@@H](CC(C)C)C(=O)NC3CCCCC3)CC2=O)cc1 (some centres undefined)	0%	0%	16%	52	13%
Cc1ccc(-n2cccc2C(=S)N=P(N(C)C)(N(C)C)N(C)C)cc1	0%	6.3µM*	2.2µM*	0	3%
Cc1ccc(C(=O)Nc2cccc(C(=O)O)c2)cc1S(=O)(=O)N1CCOCC1	0%	-4%	?	-2	?
CC1CCc2nc(NC(=O)CN3CCN(Cc4ccc5c(c4)OCO5)CC3)sc2C1 (centres undefined)	0%	-22%	-53%	-4	12µM*
COc1ccc(NC(=O)c2nc[nH]c2C(=O)N[C@@H](C)C(=O)OC(C)(C)C)cc1	-1%	?	11µM*	-13	-26%
O=C(N/N=C/c1cccc(Oc2ccccc2)c1)c1cccc(Br)c1	0%	?	10µM*	12	?
CC(C)NC(=O)Cn1cc(S(=O)(=O)N2CCCC2)c(S(=O)(=O)N2CCCC2)c1	0%	4%	-17%	7	21%
CCC(=O)CC(NC(=O)OC)c1ccc(F)cc1 (centres undefined)	nt	-8%[10 µM]	8%[10 µM]	nt	nt
O=C(NC(=S)NNC(=O)c1cccs1)c1ccccc1	-1%	16µM*	5.6µM*	11	13%
C/C(=N\Nc1ccc(S(=O)(=O)Nc2ccccc2)cc1[N+](=O)[O-])c1ccncc1	0%	1%	7%	-4	-15%
COc1ccccc1/C=N/NC(=O)CO	0%	-13%[10 µM]	-19%	4	0%
C=C(C)C(=O)OCCOC(=O)C(=C)C	nt	-10%	7%	nt	nt
Cc1nnc(NC(=O)CSc2ccc3nnc(-c4ccccn4)n3n2)s1	0%	7%	-2%	9	-5%
COc1cccc(CN(C)C(=O)c2cc(COc3c(F)cccc3F)on2)c1	0%	-18%	17%	-15	16%
Fc1ccc(/C=C\c2nccc3c2[nH]c2ccccc23)cc1	0%	?	1.8µM*	-22	-7%
O=C(Nc1ccc2nc(-c3cccs3)c(-c3cccs3)nc2c1)N1CCOCC1	0%	-2%	-13%	-24	5.2µM*
CCCOc1ccc(C(=O)NNC(=S)NC(C)=O)cc1	-1%	8%	2%	nt	3%
